AHR act: activators of human aryl hydrocarbon receptor | P35869 | AHR-responsive luciferase reporter cells, luminescence | activation, % at 5 µM | 320,000 tested, 2.5% active; in the data active means activation above about 47%;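 further: 0% = vehicle wells and 100% = reference agonist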
Target sequence (P35869 whole entry, looked up): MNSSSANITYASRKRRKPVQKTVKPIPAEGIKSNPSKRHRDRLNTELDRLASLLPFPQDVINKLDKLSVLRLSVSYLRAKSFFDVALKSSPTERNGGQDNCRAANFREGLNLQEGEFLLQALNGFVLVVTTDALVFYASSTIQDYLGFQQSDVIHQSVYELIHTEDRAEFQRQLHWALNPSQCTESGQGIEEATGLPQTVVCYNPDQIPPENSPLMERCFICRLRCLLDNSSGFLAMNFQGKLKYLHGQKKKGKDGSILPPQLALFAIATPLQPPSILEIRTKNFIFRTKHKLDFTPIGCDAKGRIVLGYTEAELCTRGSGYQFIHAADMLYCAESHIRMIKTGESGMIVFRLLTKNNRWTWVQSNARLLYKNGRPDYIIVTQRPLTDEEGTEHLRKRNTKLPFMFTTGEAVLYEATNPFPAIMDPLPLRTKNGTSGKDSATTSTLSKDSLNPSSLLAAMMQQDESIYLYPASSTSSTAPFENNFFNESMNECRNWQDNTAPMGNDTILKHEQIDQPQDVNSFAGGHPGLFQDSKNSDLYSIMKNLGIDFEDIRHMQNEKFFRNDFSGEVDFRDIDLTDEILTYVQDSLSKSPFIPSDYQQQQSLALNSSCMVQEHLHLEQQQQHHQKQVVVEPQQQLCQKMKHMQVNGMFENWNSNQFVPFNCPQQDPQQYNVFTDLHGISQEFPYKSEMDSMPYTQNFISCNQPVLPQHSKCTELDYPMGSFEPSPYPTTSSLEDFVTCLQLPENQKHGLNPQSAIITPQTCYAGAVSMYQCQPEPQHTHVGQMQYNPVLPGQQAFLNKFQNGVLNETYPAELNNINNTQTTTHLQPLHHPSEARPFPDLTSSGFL
ssDAF12 agonist: activators of S. stercoralis DAF-12 nuclear receptor | HEK293 ssDAF-12/GRIP1 lit1-tk-luc reporter, luminescence; % of 3 µM dafachronic acid response | activation, % at 6.8 µM | 370,000 tested, 1% active | AID 652126;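 active means activation above the mean over all tested compounds plus 3 SD, cut at about 0.9% in these data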;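 further: 0% = DMSO-only wells and 100% = 3 µM delta7-dafachronic acid wells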
hcDAF12 agonist: activates DAF-12 receptor from parasite H. contortus | HEK293 hcDAF-12 lit1-tk-luc reporter, luminescence; 0% DMSO, 100% Δ7-dafachronic acid | activation, % at 6.8 µM | 370,000 tested, 1.4% active;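 active means activation above the mean of all tested compounds plus 3 SD, cut at about 5.5% in these data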;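 further: 100% = response to 3 µM Δ7-dafachronic acid high control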
hgDAF12 agonist: activates the H. glycines DAF-12 receptor ligand-binding domain; HEK293 GAL4-hgDAF12 UAS-luciferase reporter, agonist luminescence; normalized to butyrate control; activation, % at 6.8 µM; 370,000 tested, 1.8% active; AID 687014;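 active means activation above a cutoff set at the mean of all screened compounds plus 3 SD, cut at about 10% in these data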;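 further: 0% = DMSO wells and 100% = sodium butyrate wells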
DAX1 inh-1: NR0B1 (DAX1) inhibition; inhibition, % at 6.75 µM; 340,000 tested, 0.99% active; AID 504766; HEK293 Gal4-DAX1 luciferase reporter, luminescence;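 active means inhibition above the mean over all tested compounds plus 3 SD, cut at about 4.2% in these data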;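 further: 0% = DAX1-transfected cells with DMSO and 100% = empty-vector control cells with DMSO; inhibition shows as a rise in luminescence from relieved DAX1 repression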
DAX1 inh-2: inhibitors of DAX1 repression of SF-1 activated StAR promoter | AID 652010 | inhibition, % at 6.8 µM | 370,000 tested, 1.1% active | HEK293T StAR-luciferase reporter, SF-1/DAX-1 repression relief;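 active means inhibition above the mean over all tested compounds plus 3 SD, cut at about 3.6% in these data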;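 further: 0% = DAX-1 cells with DMSO and 100% = cells lacking DAX-1 with DMSO; higher inhibition means more luminescence from relief of DAX-1 repression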
* = called active by the depositor; . = no result given. Most compounds without a hit are left out; they make up all but 5.7% or so of the library.

SMILES	AHR act	ssDAF12 agonist	hcDAF12 agonist	hgDAF12 agonist	DAX1 inh-1	DAX1 inh-2
CCN(C(=O)c1ccco1)c1nc(CC(=O)Nc2ccc(Cl)cc2)cs1	78*	-2	1	-2	0	0
COc1cccc(OC)c1C1=CC(=O)C[C@H](c2ccc3c(c2)OCO3)C1	41	-1	-1	-1	2	0
CCOc1ccccc1C(=O)NC(C)c1ccc(-n2ccnc2)cc1 (centres undefined)	65*	-1	-1	-5	0	0
CNc1ccc(Oc2nc([N+](=O)[O-])nn2C)cc1	0	-1	-1	0	1	0
CCNC(=S)Nc1cc(Cl)ccc1Oc1ccccc1	7	-2	-2	-2	0	-1
COC(=O)c1sc(=S)n(Cc2ccccc2)c1C	1	-1	-1	1	12*	0
COc1ccccc1/C=N/NC(=O)c1ccc(NC(=O)c2ccccc2Br)cc1	-1	-2	-3	3	-1	0
CN(C)c1ccc(-c2nc3cc(N)ccc3o2)cc1	.	1	5.8*	11*	-5	1
O=C(c1ccco1)N1CCN(C(=O)c2cc(-c3ccccn3)nc3ccccc23)CC1	1	-1	-1	1	-1	0
C=CCSc1nc2sc3c(c2c(=O)n1CC=C)CCc1ccccc1-3	33	0	5	-3	-1	0
COC(=O)C1=C(C)N(C)C(=NCc2cc(OC)c(OC)c(OC)c2)NC1c1ccc(C(F)(F)F)cc1 (centres undefined)	.	-1	-2	-2	.	1
COc1cc(C2c3cc4c(cc3CC3COC(=O)N32)OCO4)cc(OC)c1OC (centres undefined)	.	0	1	-6	1	1
CCCc1ccc(-c2cc(NC(=O)Cc3c(C)[nH]c4ccccc34)ccc2Nc2cccnc2)cc1	.	-1	2	1	.	-1
Cc1cc(-c2nnc(SCC(=O)Nc3cccc(F)c3)n2N)n[nH]1	5	-1	1	2	1	0
O=C(Nc1cccnc1)c1ccc2ccccc2c1O	48*	1	2	9	4.3*	1
Cc1cc(C)cc(NC(=S)NC(=O)C2CC2)c1	58*	-1	-2	1	1	0
COc1cccc(/C=C/C(=O)c2ccc[nH]2)c1	4	1.2*	3	6	2	1
CCn1c(-c2cccnc2Cl)nc2cc(Cl)c(Cl)cc21	52*	-2	-1	1	0	0
Cc1cc(=O)n(CC(=O)NCCN2CCOCC2)c2c1c(C)nn2-c1ccccc1	1	.	.	.	0	.
COc1cccc(N=Nc2ccc3ccccc3c2O)c1	78*	1.6*	4	10	4	2
CCN1N=C(c2ccccc2)Cn2c1nc1ccccc12	67*	-1	4	0	0	0
COc1ccc(OCC(=O)Nc2nc3c(s2)CCCC3)cc1	1	0	-1	-2	0	1
CCc1nc(SCC(=O)Nc2nnc(C(C)C)s2)n[nH]1	.	-1	2	5	0	0
Clc1ccc(CSc2ccc(-c3ccccn3)nn2)cc1	4	-1	4	5	2	1
O=C(CCSc1ccccc1)N1CCN(c2ccccc2)CC1	3	0	2	12*	3	3
SMILES	AHR act	ssDAF12 agonist	hcDAF12 agonist	hgDAF12 agonist	DAX1 inh-1	DAX1 inh-2
NNC(=O)CCc1c[nH]c2ccccc12	14	-1	-1	1	1	0
CC(C)c1ccc(NC(=S)N2CCCC2)cc1	7	0	5	6	2	3.9*
COC(=O)[C@]12C[C@H](CC(=O)NCc3ccc(OC)c(OC)c3)C(=O)N(Cc3ccc4c(c3)OCO4)C1=C[C@H](C(C)C)O[C@@H]2C1CC1	.	-1	1	0	.	0
Cc1cc2n(n1)SC(Nc1cccc3ccccc13)N2 (centres undefined)	53*	0	5	3	1	0
CCN(CC)C(=O)CSc1nc(-c2cccs2)cc(-c2cccs2)c1C#N	10	-1	-1	-3	0	0
COc1ccc([N+](=O)[O-])cc1N(CC(O)CN1C(=O)NC(C)(C)C1=O)S(=O)(=O)c1ccccc1 (centres undefined)	4	-1	0	-1	-2	0
COc1ccc(C(=O)Nc2ccc3[nH]ccc3c2)cc1	-7	2.5*	9.5*	16*	-7	3
O=c1[nH]c(CSc2ncccn2)nc2c1cnn2-c1ccccc1	119*	-1	0	3	0	-1
COc1ccc(CCNC(=O)CCc2cc(OC)c(OC)c(OC)c2)cc1OC	2	0	-1	1	0	0
Nc1nc(N)nc(COc2ccccc2)n1	2	0	2	11*	4.7*	1
COc1ccccc1P(=O)(c1ccccc1)c1ccc([N+](=O)[O-])cc1 (centres undefined)	1	-2	3	1	0	0
O=S1(=O)N[C@@H](c2ccccc2)COc2cc(Br)ccc21	.	0	-2	-1	0	-1
CCOC(=O)c1c(NCc2ccccc2)n[nH]c1C	48*	-1	-3	-1	0	0
Cc1ccc(NC(=O)c2nnn(CC(=O)Nc3ccccc3)c2N)cc1C	48*	-1	-2	-1	-1	-1
COCCNC(=O)c1c(N)n(CCCn2ccnc2)c2nc3ccccc3nc12	53*	-1	0	0	4	0
COC(=O)[C@]12C[C@H](CC(=O)NCc3cccs3)C(=O)N(Cc3ccc(Cl)cc3Cl)C1=C[C@H](C(C)C)O[C@@H]2C1CC1	.	-2	0	1	.	0
COc1ccc(C(=O)C(C)OC(=O)COc2ccccc2)cc1 (centres undefined)	1	-1	0	-3	0	3.8*
Cc1cccc(Nc2nc(-c3ccccn3)cs2)n1	40	1.1*	6.0*	13*	0	3
CCN(CC)c1ccc(C2Nc3cccc4cccc(c34)N2)c(O)c1	71*	1	3	-1	0	1
CN1CCN(C(=O)CSc2ccc(Cl)cc2)CC1	2	-1	2	9	4.6*	1
O=C(CNc1ccccc1)Nc1cccc2ccccc12	5	-2	1	0	0	0
COC(=O)/C=C/c1ccc(OC(=O)c2ccncc2)cc1	-1	0	-2	-4	0	1
